Measured values from PubChem BioAssay (EPA / NIEHS).
A structure can be active in one record and inactive in another. Activity calls are given as the source filed them. The calls were made as follows: active = hit-call score of the fitted dose curve at least 0.9, where 1 is the maximum; inactive = score below 0.9.

Assay: ATG_M_19_CIS: Attagene CIS-FACTORIAL HepG2 Assay for M19 Transcription Factor (Internal Marker) (AID 2282939)
Details: HepG2 Attagene CIS-FACTORIAL M19 internal marker reporter; actives raise or lower the signal
In short: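 HepG2 cells transiently transfected with cis-regulated multiplexed reporter units, dosed 24 h. Reporter mRNA quantified by RT-PCR and capillary electrophoresis; internal background marker fitted bidirectionally versus DMSO.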

SMILES	outcome	AC50
COc1ccc2[nH]cc(CCNC(C)=O)c2c1	inactive	
CCC(=O)OCC=Cc1ccccc1	inactive	
CC(C)CCOC(=O)CC(C)C	inactive	
C#C[C@]1(O)CC[C@H]2[C@@H]3CCc4cc(O)ccc4[C@H]3CC[C@@]21C	inactive	171 µM (active)
O=c1cc[nH]cc1	inactive	
CCC(C)(CCCC(C)C)OC(C)=O (stereo unspecified)	inactive	
O=C1OCc2ccccc21	inactive	

Assay: ATG_ERE_CIS: Attagene CIS-FACTORIAL HepG2 Assay for Estrogen Response Element (ERE) (AID 2282940)
Details: HepG2 ERE cis-reporter, Attagene RNA transcript; actives raise or lower the signal
In short: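 HepG2 cells transiently transfected with multiplexed cis-element reporter units, measuring endogenous transcription factor activity; ERE reporter mRNA quantified after 24 h exposure by RT-PCR, fluorescent labelling, HpaI digestion and capillary electrophoresis. Bidirectional change versus DMSO.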

SMILES	outcome	AC50
NC(N)=NC(N)=NCCc1ccccc1	inactive	
CC/C=C\CCOC(=O)C(C)C	inactive	
CC(C)=CCCC(C)=CC(=O)O	inactive	
CCC=C(C)C=O		27.4 µM (active)
C=C1CC[C@H]2O[C@]2(C)CC[C@@H]2[C@@H]1CC2(C)C	inactive	
CCC(=O)OC/C=C(\C)CCC=C(C)C	inactive	
CCO[Si](CCC#N)(OCC)OCC	inactive	
CC(C)(O)CCc1ccccc1	inactive	
CC(=O)C1C(=O)C=C(C)OC1=O (stereo unspecified)	inactive	
CCc1cccc(O)c1	inactive	
CC(CO)(CO)[N+](=O)[O-]	inactive	
C[C@H](CCC(=O)O)[C@H]1CC[C@H]2[C@@H]3CC[C@@H]4C[C@H](O)CC[C@]4(C)[C@H]3CC[C@]12C	inactive	
CCC(C)(C)C1CCC(OC)CC1 (stereo unspecified)	inactive	
C=CC(=O)OCC(CO)(COC(=O)C=C)COC(=O)C=C	inactive	
CN(C)c1ccc(C=O)cc1	inactive	
CC1=CCC(C(C)(C)O)CC1 (stereo unspecified)	inactive	
CC(=O)CC(=O)N(C)C	inactive	

SMILES	outcome	AC50
CCCc1ccc(O)cc1		26.8 µM (active)
C=C1CC/C=C(\C)CC[C@@H]2[C@@H]1CC2(C)C		33.8 µM (active)
C=CC(C)(CCC=C(C)C)OC(=O)CC (stereo unspecified)	inactive	
CCCCCCCCCCOC(=O)c1ccccc1C(=O)OCCCCCCCC	inactive	
CC(O)COCC(C)O (stereo unspecified)	inactive	
O=C1CCCCCCCCCCCC(=O)OCCO1	inactive	
NC(=O)c1c(Cl)cccc1Cl	inactive	
c1ccc2c(c1)-c1ccc3ccc4cccc5cc-2c1c3c45		0.374 µM (active)
CC1=C(C=O)C(C)(C)CCC1	inactive	
CC(C)OB(OC(C)C)OC(C)C	inactive	
COc1ccc2[nH]cc(CCNC(C)=O)c2c1	inactive	
CCC(=O)OCC=Cc1ccccc1	inactive	
CC(C)CCOC(=O)CC(C)C	inactive	
O=c1cc[nH]cc1	inactive	
CCC(C)(CCCC(C)C)OC(C)=O (stereo unspecified)	inactive	
O=C1OCc2ccccc21	inactive	
